Screens from PubChem.
IMPase Li cell: qHTS Assay for Identifying the Cell-Membrane Permeable IMPase Inhibitors: Potentiation with Lithium. Potency, µM (series often up to 59.4 µM), for inactives: top-dose activity, negative = IMPase inhibition, hits mostly inhibitors. CHO-M1 cells, IP1 TR-FRET (IP-One), carbachol + lithium. 210,000 tested, 0.35% active. AID 1457, 2008;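 note: IP1 builds up when IMPase is blocked and the TR-FRET signal falls; potency is the fitted concentration of half-maximal effect; plate controls were basal vehicle for no effect and high inhibitor control for full effect; nearly all actives have a fitted effect of over 50% in size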
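Test compounds were applied to CHO-M1 cells previously cultured for 16–30 h at 2000 per well. A small lithium amount accompanied them; after 30 min at 37C, IP1 was quantified by TR-FRET.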
HPGD inh: qHTS Assay for Inhibitors of HPGD (15-Hydroxyprostaglandin Dehydrogenase); 15-hydroxyprostaglandin dehydrogenase [NAD(+)] (Homo sapiens), P15428; purified HPGD, NADH fluorescence kinetic, PGE2 substrate; Potency, µM, inactives show at the top dose activity change, negative = inhibition, usual class: inhibitors; 150,000 tested, 4.3% active; AID 894, 2007; active = well fitted inhibition curve with a large enough effect, not every such curve was filed as active; inconclusive = small, poorly fitted or top-dose-only effect, or another doubt; inactive = no such curve, though single readings can be large or run the other way; note: potency is the fitted concentration of half-maximal effect
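NADH formation kinetics: reaction with 30 uM PGE2 and 1 mM NAD+ (final), 20 nM enzyme, Tris-HCl pH 8 with Tween 20, after 15 min compound preincubation at room temperature. Fluorescence change, last versus first of five reads.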
12-hLO inh: qHTS Assay for Inhibitors of 12-hLO (12-human lipoxygenase). Polyunsaturated fatty acid lipoxygenase ALOX12 (Homo sapiens), P18054. purified 12-hLO, xylenol orange hydroperoxide absorbance. Potency, µM (highest dose often 57.1 µM), without a hit: at the highest dose activity change, negative = inhibition, hits mostly inhibitors. 150,000 tested, 0.12% active. AID 1452, 2008; note: potency is the fitted concentration of half-maximal effect; nearly all actives have a fitted effect of over 55% in size
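Purified human 12hLO (150 nM), preincubated 15 min with compound, then 40 uM arachidonic acid for 30 min, room temperature, Hepes pH 7.0 with 0.01% Triton X-100. Hydroperoxide detected by ferrous iron/xylenol orange; 573/405 nm absorbance ratio gives reaction progress.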
ALDH1A1 inh: qHTS Assay for Inhibitors of Aldehyde Dehydrogenase 1 (ALDH1A1); Aldehyde dehydrogenase 1A1 (Homo sapiens), P00352; Purified ALDH1A1, NADH fluorescence, propionaldehyde substrate; Potency, µM (titrated, usually from 75.3 µM), for inactives: at the top dose activity, negative = inhibition, most hits filed as inhibitors; 220,000 tested, 7.3% active; active = well fitted inhibition curve with a large enough effect, not every such curve was filed as active; inconclusive = small, poorly fitted or top-dose-only effect, or another doubt; inactive = no such curve, though single readings can be large or run the other way;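 note: potency is the fitted concentration of half-maximal effect; plate controls were no enzyme wells and a reference inhibitor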
Target sequence (P00352 whole entry, looked up): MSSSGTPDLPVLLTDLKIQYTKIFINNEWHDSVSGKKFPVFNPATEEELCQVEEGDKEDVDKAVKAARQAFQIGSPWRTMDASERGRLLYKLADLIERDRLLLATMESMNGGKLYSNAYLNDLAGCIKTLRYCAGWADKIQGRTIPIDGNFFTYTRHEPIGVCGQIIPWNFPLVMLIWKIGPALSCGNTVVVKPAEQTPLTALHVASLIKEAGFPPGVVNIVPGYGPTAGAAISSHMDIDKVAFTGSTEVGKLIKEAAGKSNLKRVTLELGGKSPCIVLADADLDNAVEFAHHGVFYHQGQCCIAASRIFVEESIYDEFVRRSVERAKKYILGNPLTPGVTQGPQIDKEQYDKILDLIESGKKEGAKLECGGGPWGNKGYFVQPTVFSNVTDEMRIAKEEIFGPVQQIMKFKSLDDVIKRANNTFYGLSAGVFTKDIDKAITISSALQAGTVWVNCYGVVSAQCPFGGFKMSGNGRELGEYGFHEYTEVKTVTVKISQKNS
IMPase inh: qHTS Assay for Identifying the Cell-Membrane Permeable IMPase Inhibitors; Inositol monophosphatase 1 (Rattus norvegicus), P97697; CHO-M1 cells, IP1 accumulation, HTRF TR-FRET ratio; inhibition (IP1 accumulation), % at 46.1 µM; 120,000 tested, under 10 active; AID 901, 2007; active = well fitted curve in the direction sought with a large enough effect in the signal ratio, not every such curve was filed as active; inconclusive = small, poorly fitted or top-dose-only effect, or a change in a side signal; inactive = no such curve, though single readings can be large or run the other way; the % refers to the signal ratio;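 note: cells stimulated with carbachol in lithium chloride buffer; plate controls were DMSO basal wells for no effect and reference inhibitor wells for full effect; higher means more IMPase inhibition seen as more IP1 and lower FRET ratio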
Target sequence (P97697 whole entry, looked up): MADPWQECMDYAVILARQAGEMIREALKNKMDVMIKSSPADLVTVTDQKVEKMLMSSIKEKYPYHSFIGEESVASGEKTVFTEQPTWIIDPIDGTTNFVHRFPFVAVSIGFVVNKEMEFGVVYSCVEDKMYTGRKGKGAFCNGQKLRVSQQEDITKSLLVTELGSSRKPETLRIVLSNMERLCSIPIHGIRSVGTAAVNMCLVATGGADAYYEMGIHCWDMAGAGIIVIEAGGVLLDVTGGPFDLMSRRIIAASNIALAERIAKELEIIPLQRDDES
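CHO-M1, 2000 cells/well, cultured 16–30 h; cpd up to 46 uM; carbachol (50 uM solution, stimulation buffer w/ 50 mM LiCl, pH 7.4), 30 min 37C; IP-One TR-FRET, 10 min RT; Ex 320/Em 665, 620; Hill-fit AC50.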
PNC inhibitor: High Content Assay for Compounds that inhibit the Assembly of the Perinucleolar Compartment; PC3M PTB-GFP, PNC prevalence imaging, 16 h; active compounds read low; activity change (PNC), negative = inhibition, % at 10 µM; 140,000 tested, 3.1% active; AID 2417, 2010;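 active = readout at or below -70, meaning at least 70% loss of cells showing the perinucleolar compartment, a nuclear body marking cancer cells; inconclusive = readout between -30 and a set limit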;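 note: plate controls were DMSO wells for no effect and camptothecin positive control wells for full effect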
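PC3M cells stably expressing PTB-GFP, 750–1000 cells/well, treated 16 h at 37 °C with compound (23 nl of library stock), in duplicate. After paraformaldehyde fixation and Hoechst stain, imaged at 20x; PNC prevalence scored by image analysis.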
Active calls of the source: *; ? = inconclusive; . = no result shown; [ ] = remark or other dose. In the library only some 11% were active in any assay of this set; here they are far more common. Unless noted, calls come from the whole dose curve; as a rule, active = well fitted curve in the direction sought with a large enough effect; inconclusive = small, poorly fitted or top-dose-only effect, or another doubt; inactive = no such curve, though single readings can be large; an effect the other way counts as inactive or inconclusive. Unless noted, % is set by controls: 0 for no effect and ±100 for the full control effect.

SMILES	IMPase Li cell	HPGD inh	12-hLO inh	ALDH1A1 inh	IMPase inh	PNC inhibitor
CCN(CCNC(=O)C1CCN(S(=O)(=O)c2cccc3cccnc23)CC1)c1ccccc1	11.7%[38.3 µM]	-18.0%	-2.7%	39.8µM*	1.3	-25.1
CCCC(C)NC(=O)c1ccc2[nH]c3c(c2c1)CC(C)CC3 (configuration not stated)	.	.	-2.3%	15.8µM*	-3.2	23.4
CCOc1cccc(C(=O)NC(=S)Nc2cccnc2)c1	5.2%	-12.2%	-3.3%	?	.	-2.9
CSc1ccccc1NC(=O)c1ccc([N+](=O)[O-])cc1	11.5%	.	.	14.1µM*	.	.
Cn1c(=O)c2c(nc(CN3CCN(C(=O)c4ccco4)CC3)n2CCc2ccccc2)n(C)c1=O	-7.0%[38.3 µM]	-9.6%	-1.4%	12.6µM*	8.9	?
O=[N+]([O-])c1ccc(C2CCCC/C2=N/OCc2ccccc2F)c([N+](=O)[O-])c1 (configuration not stated)	12.7%[38.3 µM]	-9.5%	-5.0%	-5.5%	7.8	?
O=C(Cc1cn2ccsc2n1)Nc1nc2c(s1)CN(Cc1ccccc1)CC2	-8.9%[38.3 µM]	-9.1%	11.9%	10µM*	0.1	1.8
O=C(N/N=C\c1ccccc1OCc1ccccc1)c1ccco1	24.9%	-11.3%	-3.5%	-12.6%	.	?
CCOC(=O)c1c(C)nc(C)c(C(=O)OCC)c1-c1ccc(O)c(OC)c1	2.9%	.	.	15.8µM*	.	.
c1ccc2[nH]c(CN3CCCCCC3)nc2c1	11.2%[38.3 µM]	-17.1%	-3.1%	-4.4%	6.1	15.3
O=C(CN1CCc2ccccc2C1)Nc1cccc(S(=O)(=O)N2CCCC2)c1	13.8%	.	.	?	.	.
CCC(=C(CC)c1ccc(O)cc1)c1ccc(O)cc1	11.2%	-2.8%	-13.0%[25.6 µM]	5.4%[20.9 µM]	2.2[20.6 µM]	.
CCc1c(C)[nH]n(-c2nc(-c3ccccc3)cs2)c1=O	-6.7%	.	.	?	.	.
CCOC(=O)C(=O)/C(=C\N(C)C)c1onc(-c2c(Cl)cccc2Cl)c1C(=O)OC	-3.5%	14.1µM*	0.3%	11.4%	5.9	?
COc1ccc(C2C(C(N)=O)=C(C)Nc3nc(CCCO)nn32)c(OC)c1 (configuration not stated)	.	.	.	.	2.2	.
O=C(CSC1=NCCS1)Nc1cccc2ccccc12	35.1%[38.3 µM]	14.1µM*	-4.2%	?	-8.8	17.3
COc1cccc(CNC(=O)c2cc3oc4ccccc4c3n2C)c1OC	?	?	-7.3%	?	-1.3	-106.1*
O=C(O)Cn1cc(C(=S)N2CCOCC2)c2ccccc21	5.6%[38.3 µM]	17.8µM*	0.0%	18.9µM*	-5.9	?
COC(=O)c1ccc(C(NC(=O)OCc2ccccc2)/C(=C/[C@@H](C)C(=O)NCCc2c[nH]c3ccccc23)c2cccnc2)cc1 (some centres not stated)	-8.0%	-9.6%	-2.4%	-4.6%	.	.
Cc1ccc(NC(=O)CN2C(=O)S/C(=C\c3cc(C)n(-c4ccc(C(=O)O)cc4)c3C)C2=O)cc1	-0.5%	.	.	13.8%	.	.
Cc1ccc(-c2cn3cccnc3n2)cc1	10µM*	.	.	?	.	.
Cc1ccc(C(c2nnnn2CC2CCCO2)N2CCN(C(=O)c3ccco3)CC2)cc1 (configuration not stated)	5.0%[38.3 µM]	-2.5%	-1.4%	15.8µM*	1.4	30.0
COc1cccc(-c2nnc(SCC(=O)NC3CCCCC3)o2)c1	.	.	.	.	7.9	.
O=C1C(Cl)=C(Nc2ccc(S(=O)(=O)Nc3ccccn3)cc2)C(=O)c2ccccc21	9.4%	2.82µM*	?	0.631µM*	.	.
O=c1c2ccccc2nc(/C=C/c2ccc([N+](=O)[O-])o2)n1CCCO	19.3%[38.3 µM]	-15.6%	-2.9%	?	5.7	-88.6*
SMILES	IMPase Li cell	HPGD inh	12-hLO inh	ALDH1A1 inh	IMPase inh	PNC inhibitor
COC(=O)CNC(c1ccccc1)c1cc(Br)ccc1NC(=O)c1ccccc1 (configuration not stated)	.	.	.	.	0.0	.
CC(=O)C1=C(O)C(=O)N(Cc2cccnc2)C1c1ccc(O)cc1 (configuration not stated)	-5.4%	.	.	?	.	.
CC(=O)c1ccc(-n2nnnc2SCC(=O)Nc2sc(C)c(C)c2C#N)cc1	0.4%	-9.3%	-1.8%	17.8µM*	-6.8	-9.9
O=[N+]([O-])c1cccc(Cl)c1CSc1ccccn1	17.1%	.	.	20µM*	.	.
CCN1CCN(C(C)C(=O)Nc2c(C)n(C)n(-c3ccccc3)c2=O)CC1 (configuration not stated)	-13.5%[38.3 µM]	-3.5%	-6.5%	22.4µM*	9.3	27.5
O=C(Cn1cnc2c(nnn2Cc2ccc(Cl)cc2)c1=O)N1CCCc2ccccc21	9.5%	-15.2%	1.8%	22.4µM*	-9.1	-16.3
COc1ccc(COC(=O)N/N=C(\C)CC(=O)NCc2ccc(Cl)cc2)cc1	1.5%	.	.	7.6%	.	.
O=C(NCc1ccco1)c1ccccc1-c1nc(-c2ccccc2)no1	9.9%[38.3 µM]	-28.2%	6.9%	?	9.7	-18.6
COc1ccc(CCNC(=O)CSc2ccc(-c3ccco3)nn2)cc1	-0.4%	.	.	3.16µM*	.	.
COc1ccccc1CNc1ncnc2ccc(-c3ccoc3)cc12	10.2%	.	.	?	.	.
CCO/N=C(/c1nonc1N)N1CCN(c2ccc([N+](=O)[O-])cc2)CC1	9.1%[38.3 µM]	-13.6%	-9.3%	11.2µM*	3.4	-13.4
O=C(Nc1ccc(-c2nnc3n2CCCCC3)cc1)c1cnccn1	-15.1%[38.3 µM]	10µM*	-3.7%	3.3%	?	-17.9
CCc1nnc(NC(=O)CSc2nnc(-c3ccoc3C)n2-c2cccc(C)c2)s1	4.8%[38.3 µM]	-6.5%	-16.0%	?	-8.2	-95.8*
COc1ccc(-c2nc3ccccc3n2Cc2ccc(C)cc2)cc1	0.2%[38.3 µM]	-18.0%	-19.8%	0.0%	3.1	-82.1*
NN1C(=O)/C(=C\c2ccco2)SC1=S	.	.	.	1.26µM*	.	.
